Experimental data taken from PubChem BioAssay (NCI).
The panel holds about 79,000 compounds, 15% with a hit somewhere; the sample as a whole holds those more often. No stated cut-off is given here; in the data, active means growth inhibition above about 70%; inactive means the rest.

How the values were obtained:
[1] = NCI Yeast Anticancer Drug Screen. Data for the rad50 strain (AID 155);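 further: 0% = growth of vehicle-only cultures of the same strain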; settings: S. cerevisiae rad50 strain growth inhibition; at 50.0 µM; stronger effect = higher value
How it was run: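 DNA repair mutant yeast, compound exposure, growth read-out; inhibition is taken relative to vehicle.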

[2] = NCI Yeast Anticancer Drug Screen. Data for the mec2-1 strain (AID 157); settings: S. cerevisiae mec2-1 strain, at 50.0 µM, stronger effect = higher value
How it was run: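 Using mec2-1 yeast: add compound, measure growth, express inhibition versus vehicle-treated cultures.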

[3] = NCI Yeast Anticancer Drug Screen. Data for the sgs1 mgt1 strain (AID 161);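 further: 0% = growth of cultures given vehicle only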; settings: S. cerevisiae sgs1 mgt1 strain, at 50.0 µM, stronger effect = higher value
How it was run: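 Compounds are added to genetically altered yeast, and growth is compared with cultures given vehicle alone to give percent inhibition.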

[4] = NCI Yeast Anticancer Drug Screen. Data for the cln2 rad14 strain (AID 165);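 further: 0% = growth equal to vehicle treated cultures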; settings: S. cerevisiae cln2 rad14 strain, at 50.0 µM, stronger effect = higher value
How it was run: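 Yeast strain cln2 rad14, bearing defects in cell cycle control and DNA repair, serves as the test system; values reflect growth inhibition compared with vehicle.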

[5] = NCI Yeast Anticancer Drug Screen. Data for the bub3 strain (AID 167); settings: S. cerevisiae bub3 mutant strain, at 50.0 µM, stronger effect = higher value
How it was run: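 In this screen, a yeast mutant lacking normal mitotic checkpoint function is challenged with compound. Relative growth versus vehicle gives the inhibition value.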

[6] = NCI Yeast Anticancer Drug Screen. Data for the mlh1 rad18 strain (AID 175); settings: S. cerevisiae mlh1 rad18 strain growth inhibition; at 50.0 µM; stronger effect = higher value
How it was run: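 Steps: expose repair-defective yeast to compound; measure growth; express inhibition against vehicle-treated controls.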

Measured: growth inhibition

O=C1O[C@@H](c2ccccc2)C[C@@H]1CN1CCOCC1
inactive: [1] 24.4% | [2] 13.7% | [3] 22.7% | [4] 26.1% | [5] 3.15% | [6] 15.1%

C1CCC(C2CCCC[N-]2)[N-]C1.C1CCC(C2CCCC[N-]2)[N-]C1.O=C(O)C(=O)O.[Ru+4] (stereo not given)
inactive: [1] 31.8% | [2] 9.4% | [3] 16.2% | [4] 11.8% | [5] -3.25% | [6] 7.9%

OCC1OC(n2cnc3c(Cl)nc(Nc4ccc(Cl)c(Cl)c4)nc32)CC1O (stereo not given)
inactive: [1] 7.45% | [2] -0.2% | [3] -12.9% | [4] -0.4% | [5] -16.9% | [6] 66%

O=[N+]([O-])c1ccc(OCc2ccc(CBr)cc2)c(Cl)c1
inactive: [1] 4.1% | [2] 29.6% | [3] 15.4% | [4] -13.7% | [5] 16% | [6] 22.5%

O=C(CCC/C(CC(=O)c1ccc(Cl)cc1)=N\NC(=O)c1cc2ccccc2cc1O)Nc1cccc([N+](=O)[O-])c1
inactive: [1] 52% | [2] 47.2% | [3] 52.9% | [4] 25.6% | [5] 6% | [6] 56.8%

O=C1CCCCC1C(O)(C(F)(F)F)C(F)(F)Cl (stereo not given)
inactive: [1] -20.4% | [2] -28.9% | [3] -36.7% | [4] -13.7% | [5] -30.2% | [6] -20.1%

O=S(=O)(O)c1cc2nonc2c2ccccc12
inactive: [1] 2.75% | [2] -0.85% | [3] 12.9% | [4] 9.25% | [5] 0.9% | [6] -2.6%

CCOC(=O)C1=NC(c2ccccc2)N(c2ccccc2)C1c1ccccc1 (stereo not given)
inactive: [1] -9% | [2] -8.5% | [3] 17.9% | [4] -0.75% | [5] 10.3% | [6] 8.3%

CN(CCC1(C)C(=O)CCc2ccccc21)Cc1ccccc1 (stereo not given)
inactive: [1] 12.9% | [2] 21.8% | [3] 22.8% | [4] 30.9% | [5] 14.1% | [6] 17.1%

O=C1c2cn[nH]c2C(c2ccccc2)N1c1ccccc1 (stereo not given)
inactive: [1] 44.1% | [2] 6.8% | [3] 22.6% | [4] 24.3% | [5] 27.9% | [6] 38.9%

Cc1ccnc(N=C/C=C2/C=CC=CN2O)c1
inactive: [1] 0.25% | [2] -9.35% | [3] 1.75% | [4] 5.55% | [5] -8.45% | [6] -11.8%

O=S(=O)(c1ccccc1)c1ccc(CI)cc1
inactive: [1] 15.8% | [2] 19.9% | [3] 5.05% | [4] 17.4% | [5] 13.7% | [6] 9.05%

NC(=O)C1(c2cccs2)CCCC1
inactive: [1] 4.9% | [2] 3.4% | [3] 6.5% | [4] -26.1% | [5] -12.3% | [6] 26.2%

O=C(c1cccc([N+](=O)[O-])c1)N1CCCCC1
inactive: [1] 1.4% | [2] -11.8% | [3] 16.2% | [4] -17.1% | [5] 4.1% | [6] -5.05%

NC1(c2ccccc2)C2CC3CC(C2)CC1C3 (stereo not given)
inactive: [1] 14.1% | [2] 1% | [3] -9.1% | [4] -48.8% | [5] 7.25% | [6] 3.7%

CC(C)CC(CC(C)C)OC(=O)Nc1ccccc1
inactive: [1] -1% | [2] 17.3% | [3] 9.05% | [4] 33.6% | [5] 30.1% | [6] 25.9%

Cc1cc(C)nc(NC(=O)COc2ccc(Cl)cc2)c1
inactive: [1] -15.7% | [2] 5.95% | [3] -20.8% | [4] -39.7% | [5] -37.5% | [6] -14.8%

Cc1ccccc1NC(=O)C(=O)C(C#N)c1ccc(Cl)cc1Cl (stereo not given)
inactive: [1] -19.3% | [2] 6% | [3] 24.8% | [4] -19.6% | [5] 7.3% | [6] 19.9%

CC(=O)OC1C(COS(=O)(=O)c2ccc(C)cc2)OCOC(COS(=O)(=O)c2ccc(C)cc2)C1OC(C)=O (stereo not given)
inactive: [1] 0.2% | [2] 4.4% | [3] -0.55% | [4] -26.2% | [5] -0.7% | [6] 18.4%

CC(N)(CCBr)C(=O)O (stereo not given)
inactive: [1] 3.85% | [2] 5.2% | [3] -0.05% | [4] -4.75% | [5] -5.95% | [6] -17.4%
